DT40 TDP1 CPT – DT40-hTDP1 cell growth loss with CPT. chicken DT40 Tdp1-/-;hTDP1 cells + 20 nM CPT, ATP luminescence, 48 h. Potency, µM (series often up to 46.2 µM), without a hit: at the top dose activity change, negative = growth inhibition, usual class: inhibitors. hit rate 12% among 420,000. AID 686979; further: nearly all actives have a fitted effect of over 55% in size
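Cell growth measured by CellTiter-Glo luminescence after a minimum 48 h, 37 C compound exposure with 20 nM CPT in Tdp1-knockout DT40 cells stably expressing hTDP1, seeded 400/well; qHTS titration format.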
KB-3-1 tox – kills parental KB-3-1 adenocarcinoma cells; AID 1347075; KB-3-1 viability, CellTiter-Glo ATP luminescence, 72 h; hit rate 1.4% among 400,000; Potency, µM (series often up to 46.1 µM), usual class: cytotoxic; further: nearly all actives have a fitted effect of over 60% in size
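KB-3-1 parental drug-naive adenocarcinoma cells in DMEM/10% FBS, incubated 72 h at 37 C with pin-transferred compounds across a concentration series. Viability by CellTiter-Glo luminescence; concentration-response curves fitted after normalization.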
TDP1 cell noCPT – qHTS for Inhibitors of human tyrosyl-DNA phosphodiesterase 1 (TDP1): qHTS in cells in absence of CPT. AID 686978, 2013. hit rate 15% among 420,000. DT40 Tdp1-/- hTDP1 cells, no CPT, ATP luminescence, 48 h. Potency, µM (series often up to 46.2 µM), without a hit: at the highest dose activity change, negative = growth inhibition, actives largely listed as inhibitors; further: nearly all actives have a fitted effect of over 55% in size
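Cells were dispensed at 400 per well, compounds added by pin tool, plates incubated ≥48 hr at 37 °C, then CellTiter-Glo added for 30 min at room temperature before luminescence reading. Line: DT40 Tdp1-/- complemented with hTDP1; camptothecin omitted.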
HT1080NT lethal – kills 2HG-producing HT-1080-NT fibrosarcoma cells | HT-1080-NT fibrosarcoma viability, CellTiter-Glo ATP luminescence, 48 h | Potency, µM (series often up to 46.1 µM), for the others: at the highest dose activity, negative = less viability, actives largely listed as cytotoxic | hit rate 1.6% among 360,000;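 further: NT is the 2HG producing partner of a matched IDH1 knockdown line; 0% = DMSO-treated cells and -100% = media-only wells without cells; nearly all actives have a fitted effect of over 55% in size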
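Toxicity toward the 2HG-producing NT line was scored as %Activity, normalised to DMSO and no-cell wells, from CellTiter-Glo luminescence after 48 hours' treatment.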
KB-V1 MDR tox – KB-V1 MDR subline cytotoxicity; hit rate 3.4% among 400,000; Potency, µM (doses to about 46.1 µM), hits mostly cytotoxic; AID 1347076; KB-V1 MDR cells viability, CellTiter-Glo, 72 h; further: nearly all actives have a fitted effect of over 60% in size
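Potencies derive from concentration-effect curves fitted to normalized luminescence (CellTiter-Glo) of KB-V1 cells treated for 72 h at 37 degrees C in phenol-red-free DMEM containing 10% FBS.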
HT1080 IDH1KD tx – HT-1080 IDH1 knockdown cell toxicity (counter line); HT-1080 IDH1 knockdown viability, ATP luminescence, 48 h; Potency, µM (top dose mostly 46.1 µM), for inactives: at the highest dose activity, negative = toxicity, hits mostly cytotoxic; hit rate 2% among 360,000; AID 686971;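 further: 0% = DMSO wells and -100% = cell-free medium wells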
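After a 2 h attachment period, IDH1KD HT-1080 cells took pin-transferred compound for 48 h at 37 °C; ATP-based luminescence after 10 min room-temperature reagent incubation reported viability.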
Numbers without * were called inactive; i = inactive; ? = inconclusive; . = no result shown; ! = repeats disagree; [ ] = dose if it differs, or a comment. The list is not random: actives were taken first. Their share in the collection is about 19%. The call rests on the fitted dose curve; in most records, active means well fitted curve in the direction sought with a large enough effect; inconclusive means small, poorly fitted or top-dose-only effect, or another doubt; inactive means no such curve, though single readings can be large; an effect the other way counts as inactive or inconclusive. Unless noted, on the % scale 0 is the no-effect control and ±100 the full control effect; potency means the concentration at half of the fitted maximal effect.

SMILES	DT40 TDP1 CPT	KB-3-1 tox	TDP1 cell noCPT	HT1080NT lethal	KB-V1 MDR tox	HT1080 IDH1KD tx
O=C(O)c1cccc2cc(-c3ccccc3)oc(=O)c12	-3%	i	13%	3%	i	12%
Cc1oc(-c2cccc(Cl)c2)nc1CN1CCCC(C(=O)N2CCN(c3ccc(F)cc3)CC2)C1 (stereo not given)	7.3µM*	i	9.2µM*	.	i	.
O=C(CCC(=O)N/N=C/c1ccc(Br)s1)NCc1ccccc1	?	i	?	7%	i	2%
COC(=O)c1c(N)[nH]c(C(=O)c2ccccc2)c1-c1ccc(Br)cc1	16µM*	i	?	7%	?	-28%
COc1ccc(/C=N\NC(=O)c2sccc2C)cc1Cn1nc(C)cc1C	7.3µM*	?	?	0%	6.5µM*	-6%
CCOC(=O)c1cc(S(=O)(=O)N2CCN(c3cc(Cl)ccc3C)CC2)[nH]n1	12µM*	i	?	.	i	.
COc1ccc(N2CCN(C(=O)c3ccc(-c4nc5ccccc5s4)o3)CC2)cc1	16µM*	i	12µM*	-3%	i	-2%
CC(=O)NCCNc1nc2cc(-c3ccc(C(=O)N4CCN(C)CC4)cc3)sc2c(=O)n1C	9%	i	1%	13%	i	19%
Cc1nn2c(=O)cc(COC(=O)c3ccccc3NC(=O)c3ccccc3C)nc2s1	3%	.	-2%	.	.	.
O=C(CCSc1nc(-c2ccco2)cc(C(F)(F)F)n1)Nc1cccc(O)c1	?	i	?	.	i	.
c1ccc(-c2ccc(C3=Nn4c(nnc4-c4cc(-c5ccccc5)n[nH]4)SC3)cc2)cc1	?	?	?	?	16µM*	18µM*
CCOc1ccc(NS(=O)(=O)c2cccs2)cc1S(=O)(=O)N1CCCC1	-10%	i	-1%	-1%	i	6%
CCCc1cc(C(=O)N/N=C/c2ccc(C)o2)c2ccccc2n1	?	?	?	?	?	21µM*
COCCNc1nnc(SCC(=O)Nc2cc(-c3ccccc3)nn2-c2ccccc2)s1	26µM*	i	16µM*	-9%	16µM*	6%
Cc1ccc(-c2[nH]c(-c3ccccc3)nc2SCC(=O)NCC2CCCO2)cc1 (stereo not given)	15µM*	i	23µM*	-7%	i	0%
O=C(CCCN1CCOCC1)c1ccc2c(c1)OCCO2	-29%	i	-11%	-14%	i	14%
COc1ccc(-c2cc(C)no2)cc1S(=O)(=O)NCc1ccc(OC(C)C)cc1	?	i	18µM*!	7%	?	-4%
COc1ccc(Cl)cc1NC(=O)c1cc2ccc3ccc(C)[nH]c3c2n1	?	i	23µM*	.	?	.
CN1/C(=C/C=C/c2n(C)c3cc([N+](=O)[O-])c([N+](=O)[O-])cc3[n+]2C)C(C)(C)c2ccccc21	?	i	3.7µM*	?	i	?
Cc1ccc(OCC(=O)NCCCNC(=O)c2ccncc2)cc1	-4%	i	9%	-7%	i	15%
CC(=O)Nc1cc(-c2ccc(N3CCN(C)CC3)cc2)cn2c(-c3ccc(S(C)(=O)=O)cc3)cnc12	15µM*	i	21µM*	6%	i	7%
O=C(Nc1ccc(Br)c2ccccc12)c1ccc2ccccc2c1O	8.2µM*	i	8.2µM*	?	i	?
CCCN1C(=O)C(NC(=O)c2ccccc2OC)(C(F)(F)F)C(C(=O)OC)=C1C (stereo not given)	?	i	?	.	i	.
COc1ccc(-c2cc(C(=O)N/N=C(\C)c3ccco3)c3ccccc3n2)c(OC)c1	?	i	?	-21%	i	?
COc1ccc(Cl)cc1NC(=O)CN(C)C(C)C(=O)NC(=O)NC1CCCCC1 (stereo not given)	?	i	18µM*	-9%	?	-11%
SMILES	DT40 TDP1 CPT	KB-3-1 tox	TDP1 cell noCPT	HT1080NT lethal	KB-V1 MDR tox	HT1080 IDH1KD tx
Cc1ccc(-c2cc(C(=O)N3CC4(C)CC3CC(C)(C)C4)no2)cc1 (stereo not given)	18µM*	i	10µM*	0%	i	5%
COc1ccc(C2c3c(ncn(CCCO)c3=N)Oc3ccc4ccccc4c32)cc1 (stereo not given)	21µM*	?	15µM*	21µM*	i	21µM*
Cc1cc(C(=O)CN2C(=O)C(=O)N(Cc3ccco3)C2=O)c(C)n1CCc1ccccc1	23µM*	?	18µM*	?	16µM*	?
COc1ccc(-c2cc3nc(C)c(CCC(=O)NC(C)c4ccccc4)c(C)n3n2)c(OC)c1 (stereo not given)	-23%	i	?	.	i	.
CC(C)(C)c1ccc(/C=N/OCC(=O)NCc2ccc(F)cc2)cc1	?	i	16µM*	?	?	?
Cc1cc2c3c(c1)C(C)(c1ccccc1)CC(C)(C)N3C(=O)C21C(C#N)=C(N)OC2=C1C(=O)CC(C)(C)C2 (stereo not given)	21µM*	?	23µM*	-1%[9.24 µM]	21µM*	18µM*
CCN(c1cc(C)cc(C)c1)S(=O)(=O)c1nnc(NC(=O)C2CCCCC2)s1	21µM*	.	12µM*	.	.	.
O=[N+]([O-])c1ccc(CS(=O)(=O)c2ncn[nH]2)cc1	28%	i	-4%	7%	i	10%
Cc1ccccc1-c1nc(Nc2ccncc2)c2ccccc2n1	-6%	.	-18%	.	.	.
CC1(C)CC(CC(=O)Nc2nccs2)(c2ccccc2)CCO1 (stereo not given)	-26%	i	?	6%	i	7%
O=S(=O)(c1ccc(-c2cnc(C3CC3)o2)cc1)N1CCN(c2ccccc2F)CC1	?	i	-13%	.	i	.
CC(=O)Nc1c(C)nn(-c2ccccc2)c1N1CCC(C(=O)Nc2ccccc2C(F)(F)F)CC1	-17%	.	-20%	.	.	.
NC(c1csc(NC(=O)Nc2cccc(Cl)c2)n1)c1ccccc1Cl (stereo not given)	?	i	?	?	i	?
CCCC(=O)N1CCC1(C)C(=O)NS(=O)(=O)c1cc(C)ccc1F (stereo not given)	-16%	i	-14%	23%	i	20%

Screens deposited in PubChem BioAssay by National Center for Advancing Translational Sciences (NCATS).
